# Source: publication PMC12136788
# Substitutions are numbered along the chain they refer to. Over roughly 5,800 sequences, “enrichment r” has its median near 0.68; the highest 2% begin near 11. The sample as a whole holds a higher share of the highest values than the screen did.
# T1: UNK ZnF1-6 (called full-length) (human, UniProt Q9C0B0 30-357)
# T1 sequence: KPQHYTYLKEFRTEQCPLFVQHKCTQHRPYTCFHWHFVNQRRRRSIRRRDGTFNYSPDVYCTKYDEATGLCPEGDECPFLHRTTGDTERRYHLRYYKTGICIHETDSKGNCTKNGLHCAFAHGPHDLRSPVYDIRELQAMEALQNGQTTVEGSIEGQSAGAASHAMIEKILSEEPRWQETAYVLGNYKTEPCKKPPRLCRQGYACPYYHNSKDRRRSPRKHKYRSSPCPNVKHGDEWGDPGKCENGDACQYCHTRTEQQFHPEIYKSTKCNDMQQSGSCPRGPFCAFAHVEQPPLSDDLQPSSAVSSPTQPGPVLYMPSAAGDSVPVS
# B1: chr1:3780741:3780842:-|3pUTR|ENSG00000130764|unk|total|mutant (ssRNA)
# RNA: GGGAGUUCUACAGUCCGACGAUCCCAAGCCGCUGGGACUACAGGUGUGUGCCACUAAGCUCAGCUAAUUUUUGUAUUUUCCGCCGAGACGGGGUUUCACCAUUUUGACCAGGAUGGUCUUGAUCUCUUGACCUCAUGAUCUGUCAACAGAGGAUUGAGCAUCA
# B2: chr20:45898604:45898705:+|3pUTR|ENSG00000064601|unk|total|mutant (ssRNA)
# RNA: GGGAGUUCUACAGUCCGACGAUCAGAGCCCUGUACAUCCCAGACUGGGCCCAGGGUCUCCCACCGACAGCCUGGGGGCAAGUCCGCACUUUAUUCCCGCAGCAGUUCCUGAAUGGGGUGGCCUGGCCCCUUCUCUGCUUAAAGCAACAGAGGAUUGAGCAUCA
# B3: chr17:47844907:47847298:-|three_prime_utr|ENSG00000189120|control|control|control (ssRNA)
# RNA: GGGAGUUCUACAGUCCGACGAUCAAGGUGCGUAUUUAUUCAGGGAGGAGGAAAAGUGGUGCAGGGACAGGGAGAUGGGGCGCUAGGGGUUCUUAGUCUCUGGGGCUACUAGGCAGGAUGAAUUUGACUGGGUCGGUAGGAGCUCAACAGAGGAUUGAGCAUCA
# B4: ENSG00000198589:be:win_9001|3pUTR|ENSG00000198589|bound_else_gene|NA|bound_elsewhere_windowed (ssRNA)
# RNA: GGGAGUUCUACAGUCCGACGAUCUUCUUCAGCACUAAUAUUUCUGGGAUUUAAAUAGUAAUGUUUAAAUUAUGGUAAAUGUAAUUUAAAACAUCUCAAUUAAGUCUGUCUAUCAAUAUUGUUCUUCAAGCAUGUUUUAGACCUCAACAGAGGAUUGAGCAUCA
# B5: ENSG00000070961:be:win_251|CDS|ENSG00000070961|bound_else_gene|NA|bound_elsewhere_windowed (ssRNA)
# RNA: GGGAGUUCUACAGUCCGACGAUCUGUUUGGAAAGAAUUUUAUACCUCCUAAAAAGCCAAAAACCUUUCUUCAAUUAGUAUGGGAAGCAUUACAAGAUGUCACUUUAAUUAUAUUAGAAAUUGCAGCCAUAGUAUCAUUGGGCCCAACAGAGGAUUGAGCAUCA
# B6: chr5:134606522:134606623:-|3pUTR|ENSG00000152700|msi1_unk|total|mutant (ssRNA)
# RNA: GGGAGUUCUACAGUCCGACGAUCAACUAUAAACCAUAUUUAAAAGCUCAUCAUGUUAAAUUUUUUAUGUACUUUUCUGGAACCCGUUUUUAAAUUUCCGAUUAUAUGUCCACCUAUCUUAAGUGUACAGUUAAUAAUCCGCUUCAACAGAGGAUUGAGCAUCA
# B7: chr8:23843870:23844003:-|3pUTR|ENSG00000159167|msi1|FALSE|unique (ssRNA)
# RNA: GGGAGUUCUACAGUCCGACGAUCAAUUCCAGAGGACUCUGCUUAAACAAAGCAGUAUAUAAUAACUUUAUUGCAUAUAGAUUUAGUUUUGUAACUUAGCUUUAUUUUUCUUUUCCUGGGAAUGGAAUAACUAUCUCACUUCCACAACAGAGGAUUGAGCAUCA
# B8: chr6:142752714:142752806:-|3pUTR|ENSG00000010818|msi1_unk|FALSE|overlapping (ssRNA)
# RNA: GGGAGUUCUACAGUCCGACGAUCUUUUCUUUACUUUGCUUAUAUUCUUAUAAGCAUUUUUUAGCAGUAAUUUGUACAUAUUUUAGAAUUUGUGUAUCUGCUUUGUAAUAAAUGUAAUUUCUUUCCUUUUUUGGACACUUGGAUCAACAGAGGAUUGAGCAUCA
# B9: chr4:110049619:110049852:-|3pUTR|ENSG00000170522|msi1|FALSE|unique (ssRNA)
# RNA: GGGAGUUCUACAGUCCGACGAUCUUGUUCAAUGUGACAUAAUAGUAUUAUAAUUGGUUAAGUAGCUUAAUGAUUAGGCAAACUAGAUGAAAAGAUUAGGGGCUUCCACACUGCAUAGAUUACACGCACAUAGCCACGCAUACACAACAGAGGAUUGAGCAUCA
# B10: chr5:134606522:134606623:-|3pUTR|ENSG00000152700|msi1_unk|FALSE|overlapping (ssRNA)
# RNA: B6 RNA with C83U, C84A, C97U, C98A, C138U, C139A
# B11: chr17:67340809:67340863:-|CDS_3pUTR|ENSG00000197170|msi1_unk|FALSE|overlapping (ssRNA)
# RNA: GGGAGUUCUACAGUCCGACGAUCACAAAACUACGCAUCUCAUAGCCAAAGAGGAGAUGAUACAUAAUCUACAAUAAGGGUCUUAGUGCUUUAGAAAAAAGUUAAAAUUGGAAGUCAUUAAAAAAAGACUGUUAUAAUGGUGUACAACAGAGGAUUGAGCAUCA
# B12: ENSG00000070961:be:win_6051|3pUTR|ENSG00000070961|bound_else_gene|NA|bound_elsewhere_windowed (ssRNA)
# RNA: GGGAGUUCUACAGUCCGACGAUCCAGAAAUUUCCAGAGCAUUAUGUAGGUAGAAAAAAAUGCAAGCAAGCUGUUAAAGAUCUUGGAUCCCAUUAUAUAGUAUGUAUAGCUGAAAUCUGUAAUUCAAUCACUUUUUCUCUUUUACAACAGAGGAUUGAGCAUCA
# B13: chr9:14618660:14618761:-|3pUTR|ENSG00000175893|msi1|FALSE|unique (ssRNA)
# RNA: GGGAGUUCUACAGUCCGACGAUCUUAGCUUUCCACAGGGAUUUCUUGAAAUGCUUUUGUUAUUAAACUCAAAAGGCAGUGAUUAGGAUGAAAUAAUUGUACAUAAUUUAUUUUAGUACUGACAGUGUUACAGAUUCUAAUUUACAACAGAGGAUUGAGCAUCA
# B14: chr3:167478683:167478996:-|three_prime_utr|ENSG00000174776|control|control|control (ssRNA)
# RNA: GGGAGUUCUACAGUCCGACGAUCCUGCCUUUUAUUUUAUUUUAUAUUUAAACUUCAGGAAGUUUUCUCUUCAUGGGAUAAUUUAGUACUGCUUUUAUCUAUCAUCUGUCAAUUUCUCUGUAUUCUUAAUAAAAUAAAUAUUGACAACAGAGGAUUGAGCAUCA
# B15: ENSG00000070961:be:win_6101|3pUTR|ENSG00000070961|bound_else_gene|NA|bound_elsewhere_windowed (ssRNA)
# RNA: GGGAGUUCUACAGUCCGACGAUCUAAAGAUCUUGGAUCCCAUUAUAUAGUAUGUAUAGCUGAAAUCUGUAAUUCAAUCACUUUUUCUCUUUUAUCCUCUAACCAAAAAAUUGUUUAAUUUUGCAUCCCAAAUGUUUUUAAUCUCAACAGAGGAUUGAGCAUCA
# Molecular target: T1, UNK ZnF1-6 (called full-length)
# Experiment: nsRBNS (natural sequence RNA bind-n-seq); RBNS binding buffer (assumed for nsRBNS): 25 mM Tris pH 7.5, 150 mM KCl, 3 mM MgCl2, 0.01% Triton X-100, 500 ug/ml BSA, 20 U/ml SUPERase-In, 4 C; UNK is unkempt and MSI1 is Musashi-1; names of the RNAs are library labels; protein concentration not given here; high values mean tight binding
row,Binder,binding signal
1,B1,0.591 enrichment R
2,B2,1.01 enrichment R
3,B3,1.32 enrichment R
4,B4,0.446 enrichment R
5,B5,5.79 enrichment R
6,B6,2.06 enrichment R
7,B7,13.9 enrichment R
8,B8,2.11 enrichment R
9,B9,14.6 enrichment R
10,B10,25.7 enrichment R
11,B11,0.932 enrichment R
12,B12,3.07 enrichment R
13,B13,0.961 enrichment R
14,B14,2.14 enrichment R
15,B15,39 enrichment R
